Assay [1] concerns the target Peroxisome proliferator-activated receptor delta (Homo sapiens) (UniProt Q03181). Kind of assay: qHTS assay for small molecule agonists of peroxisome proliferator-activated receptor delta signaling (AID 588534).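 Also: 0% = DMSO basal wells and 100% = positive control agonist at 10 µM.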 The method, boiled down: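 Cell-based beta-lactamase reporter assay run in agonist mode: cells seeded and incubated 5 hrs at 37 C, compounds added and incubated 18 hrs at 37 C. CCF4 dye fluorescence read after 2 hrs at RT; EC50 and efficacy from Hill fits.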

Assay [2] deals with Glucocorticoid receptor (Homo sapiens) (UniProt P04150). Kind of assay: qHTS assay for small molecule antagonists of glucocorticoid receptor signaling (AID 588533; active = well fitted inhibition curve with a large enough effect in the signal ratio, with a control signal flat, not every such curve was filed as active; the % refers to the signal ratio;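 also: cells stimulated with 2 nM dexamethasone as agonist; % is scaled to controls: 0 for no effect and ±100 for the full control effect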). The method, boiled down:
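Antagonist-mode qHTS: compound titrations added to GRE-bla HeLa cells, then dexamethasone 2 nM final; 18 h, 37 C. CCF4 FRET fluorescence normalized to dexamethasone and DMSO; IC50 from Hill fit.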
In general terms: qHTS replaces the single test concentration by a dilution series.

Assay [3] in a line: qHTS assay for small molecule antagonists of peroxisome proliferator-activated receptor delta signaling (AID 588535; active = well fitted inhibition curve with a large enough effect in the signal ratio, with a control signal flat, not every such curve was filed as active; the % refers to the signal ratio;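 as to max response: cells co-treated with a PPAR-delta agonist as stimulator during compound exposure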). The following applies: HEK293T PPARd-UAS-bla, beta-lactamase FRET ratio, 18 h; 460 nm channel. The method, boiled down:
(§1)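 GeneBLAzer PPAR-delta-UAS-bla HEK293T cells in medium with 2% charcoal/dextran FBS were preincubated 5 hrs at 37 C, then given compounds, incubated 18 hrs at 37 C, and read by CCF4 beta-lactamase fluorescence; IC50 from Hill fits.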

Assay [4] has as its target Peroxisome proliferator-activated receptor delta (Homo sapiens) (UniProt Q03181). The description is as above. The method, boiled down: as §1
Assay [5] deals with Peroxisome proliferator-activated receptor gamma (Homo sapiens) (UniProt P37231). Description: qHTS assay for small molecule agonists of peroxisome proliferator-activated receptor gamma signaling (AID 588536; active = well fitted curve in the direction sought with a large enough effect in the signal ratio, with a control signal flat, not every such curve was filed as active; the % refers to the signal ratio;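 also: 0% = DMSO basal wells and 100% = rosiglitazone at 2 µM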). Summed up: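 Test agents, titrated, stimulated HEK293 UAS-bla cells overnight (16 h, 37 C). Substrate CCF4 was then added for two hours at room temperature before fluorescence reading.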
Sequence of Peroxisome proliferator-activated receptor gamma (Homo sapiens) (P37231 whole entry, looked up): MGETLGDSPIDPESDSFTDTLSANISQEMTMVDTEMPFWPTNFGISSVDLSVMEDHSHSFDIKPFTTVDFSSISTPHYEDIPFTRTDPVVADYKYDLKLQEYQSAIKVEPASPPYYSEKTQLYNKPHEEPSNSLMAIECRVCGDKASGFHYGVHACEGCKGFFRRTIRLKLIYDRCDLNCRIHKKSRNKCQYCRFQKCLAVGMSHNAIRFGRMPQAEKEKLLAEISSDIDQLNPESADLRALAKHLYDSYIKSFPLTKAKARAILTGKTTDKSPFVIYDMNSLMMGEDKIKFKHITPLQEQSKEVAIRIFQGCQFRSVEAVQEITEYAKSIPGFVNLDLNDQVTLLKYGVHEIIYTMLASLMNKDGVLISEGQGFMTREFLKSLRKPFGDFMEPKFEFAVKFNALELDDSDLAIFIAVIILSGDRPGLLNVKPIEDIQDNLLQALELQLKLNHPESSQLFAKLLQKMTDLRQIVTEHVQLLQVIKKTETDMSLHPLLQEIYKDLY

For assay [6] the target is unchanged. Description: qHTS assay for small molecule antagonists of peroxisome proliferator-activated receptor gamma signaling (AID 588537; active = well fitted inhibition curve with a large enough effect in the signal ratio, with a control signal flat, not every such curve was filed as active; the % refers to the signal ratio;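 also: reporter cells co-stimulated with 50 nM rosiglitazone agonist during compound treatment; % of control where 0% means no effect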). The method, boiled down: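 PPAR-gamma-UAS-bla HEK293 cells (3000/well, 1% charcoal/dextran-stripped FBS) were preincubated 6-6.5 h at 37 C, given titrated compounds, then stimulated with 50 nM rosiglitazone for 16 h. Beta-lactamase activity was read with CCF4 dye; IC50 came from Hill fits.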

The nature of assay [7]: qHTS assay for small molecule agonists of retinoid X receptor alpha signaling (AID 588544). Also: potency is read from the fitted curve at half-maximal effect. The following applies: HEK293T RXRa-UAS-bla, beta-lactamase reporter, 18 h; 530 nm emission.
Assay [8] addresses Retinoic acid receptor RXR-alpha (Homo sapiens) (UniProt P19793). The description is as above.
Assay [9] deals with Thyroid hormone receptor beta (Homo sapiens) (UniProt P10828). Description: qHTS assay for small molecule agonists of thyroid hormone receptor beta signaling (AID 588545). Summed up:
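Cells (2500/well) were seeded, incubated 4 hrs at 37 C, dosed with a compound series, incubated 18 hrs, loaded with CCF4 dye for 2 hrs at RT, then read for fluorescence. Data were scaled between DMSO (0%) and 10 nM T3 (100%).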

A short description of assay [10]: qHTS assay for small molecule antagonists of retinoid X receptor alpha signaling (AID 588546; active = well fitted inhibition curve with a large enough effect in the signal ratio, with a control signal flat, not every such curve was filed as active; the % refers to the signal ratio;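 also: cells stimulated with 9-cis-retinoic acid as agonist; % is scaled to controls: 0 for no effect and ±100 for the full control effect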). The following applies: HEK293T RXRa-UAS-bla, beta-lactamase ratio, antagonist mode; measured here: W530 green channel, cytotoxicity proxy. Summed up: (§2)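 Beta-lactamase reporter inhibition, read as CCF4 fluorescence ratio (ex 405, em 460/530 nm) after 2 h at RT. HEK293T UAS-bla cells, 2500/well, were stimulated with 9-cis-RA at 500 or 100 nM final alongside test compound for 18 h at 37 C.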

The target in assay [11] is Retinoic acid receptor RXR-alpha (Homo sapiens) (UniProt P19793). The assay is described as above. The following applies: HEK293T RXRa-UAS-bla, beta-lactamase ratio, antagonist mode. The method, boiled down:
as §2

For assay [12], the target named is Thyroid hormone receptor beta (Homo sapiens) (UniProt P10828). Description: qHTS assay for small molecule antagonists of thyroid hormone receptor beta signaling (AID 588547; active = well fitted inhibition curve with a large enough effect in the signal ratio, with a control signal flat, not every such curve was filed as active; the % refers to the signal ratio;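 also: cells stimulated with 0.4 nM T3 agonist during compound exposure; series mostly up to about 77 µM; % is scaled to controls: 0 for no effect and ±100 for the full control effect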). The following applies: TR-UAS-bla HEK293, beta-lactamase ratio, antagonist mode, 18 h. The method, boiled down: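 TR-UAS-bla GripTite HEK293 cells in 2% charcoal/dextran FBS medium were preincubated 4 h at 37 C, given compound (0.59 nM to 92 uM) plus 0.4 nM T3 (final) for 18 h, then CCF4 for 2 h at RT; Hill fit gave IC50.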
Sequence of Thyroid hormone receptor beta (Homo sapiens) (P10828 whole entry, looked up): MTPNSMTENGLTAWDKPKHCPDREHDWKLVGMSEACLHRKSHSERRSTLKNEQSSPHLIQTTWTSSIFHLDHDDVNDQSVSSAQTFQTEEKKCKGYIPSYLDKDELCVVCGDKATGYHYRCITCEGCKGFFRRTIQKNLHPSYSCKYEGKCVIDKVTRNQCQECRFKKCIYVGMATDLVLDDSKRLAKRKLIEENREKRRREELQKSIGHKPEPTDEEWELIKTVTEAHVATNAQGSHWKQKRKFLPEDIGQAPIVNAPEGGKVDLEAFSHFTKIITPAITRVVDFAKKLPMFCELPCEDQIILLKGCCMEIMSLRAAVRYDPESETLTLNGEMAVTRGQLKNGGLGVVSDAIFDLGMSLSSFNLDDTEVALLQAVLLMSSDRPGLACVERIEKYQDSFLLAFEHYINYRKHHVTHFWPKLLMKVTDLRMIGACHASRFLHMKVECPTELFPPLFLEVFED

The target of assay [13] is Voltage-gated inwardly rectifying potassium channel KCNH2 (Homo sapiens) (UniProt Q12809). Kind of assay: qHTS Assay for Small Molecule Inhibitors of the Human hERG Channel Activity (AID 588834; active = well fitted curve in the direction sought with a large enough effect; an effect the other way counts as inactive or inconclusive;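 also: lower thallium flux fluorescence means stronger hERG block; nearly all actives have a fitted effect of over 50% in size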; also: potency is read from the fitted curve at half-maximal effect). The method, boiled down:
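U2OS cells BacMam-transduced with hERG, 2000 cells/well, compound ~10 min at 37 °C before stimulation buffer. FluxOR thallium flux fluorescence read kinetically on FDSS; decrease indicates block; AC50 from Hill fits.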

Assay [14] deals with Luciferin 4-monooxygenase (Photinus pyralis) (UniProt P08659). Kind of assay: Biochemical firefly luciferase enzyme assay for NPC (AID 624030; active = well fitted curve in the direction sought with a large enough effect; an effect the other way counts as inactive or inconclusive;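 also: purified P. pyralis luciferase at 10 nM with luciferin and ATP substrate; series mostly up to about 59 µM; 0% = DMSO and -100% = full luciferase inhibition by PTC124 control; nearly all actives have a fitted effect of over 70% in size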). The method, boiled down:
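Counter-screen for direct inhibition of the luciferase enzyme by approved-drug library compounds, run at 10 nM enzyme in 50 mM Tris acetate (final). Luminescence was read within 5 min of enzyme-buffer addition and normalized to PTC124 versus DMSO (0%).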

Assay [15] can be described thus: S16 Schwann cell viability assay (CellTiter-Glo assay) (AID 624031; active = well fitted curve in the direction sought with a large enough effect; an effect the other way counts as inactive or inconclusive;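 also: cellular ATP luminescence as a viability measure; series mostly up to about 58 µM; plate controls were DMSO-treated cells for no effect and cell-free wells for full effect; nearly all actives have a fitted effect of over 70% in size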). The method, boiled down: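 Native S16 rat Schwann cells, 500-750 cells/well in DMEM with 10% FBS, dosed with compound after overnight culture and incubated 24h at 37 degree Celsius/5% CO2. Viability by CellTiter-Glo luminescence; % activity normalized to no-cell wells and DMSO-treated cells.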
On the technique in general: Cellular ATP, detected with luciferase, serves as a proxy for viable cell number.

Assay [16] is described as follows: S16 Schwann cell PMP22 intronic element firefly luciferase assay (AID 624032; active = well fitted curve in the direction sought with a large enough effect; an effect the other way counts as inactive or inconclusive; also: nearly all actives have a fitted effect of over 30% in size; also: potency is read from the fitted curve at half-maximal effect). Summed up:
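Rat S16 Schwann cells stably carrying a PMP22 intronic element-driven Fluc reporter were seeded overnight, then exposed to compounds for 24 h at 37 °C. Luminescence was normalized to PTC124 (positive control) and DMSO (0% activity).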

The nature of assay [17]: S16 Schwann cell PMP22 intronic element beta-lactamase assay (AID 624044).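 Also: 0% = DMSO and -100% = potassium clavulanate positive control; nearly all actives have a fitted effect of over 15% in size.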 Summed up: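 Rat S16 Schwann cells with beta-Lac driven by a PMP22 intronic element, compound-treated 24 h at 37 °C. LiveBLAzer FRET B/G read: 460 nm normalized to potassium clavulanate vs DMSO; 535 nm FRET as viability; concentration-effect curves classified.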
For assay [18], the target named is Vitamin D3 receptor (Homo sapiens) (UniProt P11473). Kind of assay: qHTS assay for small molecule antagonists of vitamin D receptor signaling (AID 588541).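 Also: receptor activated by calcitriol during compound treatment; series mostly up to about 77 µM; % is scaled to controls: 0 for no effect and ±100 for the full control effect.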 The method, boiled down: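 VDR-UAS-bla HEK293T cells (2000/well, 2% charcoal-stripped FBS) were treated with titrated compounds plus 1-alpha,25-dihydroxyvitamin D3 (50 nM or 3 nM final) for 16 h at 37 C. CCF4 beta-lactamase fluorescence was read; Hill fits gave IC50.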
Sequence of Vitamin D3 receptor (Homo sapiens) (P11473 whole entry, looked up): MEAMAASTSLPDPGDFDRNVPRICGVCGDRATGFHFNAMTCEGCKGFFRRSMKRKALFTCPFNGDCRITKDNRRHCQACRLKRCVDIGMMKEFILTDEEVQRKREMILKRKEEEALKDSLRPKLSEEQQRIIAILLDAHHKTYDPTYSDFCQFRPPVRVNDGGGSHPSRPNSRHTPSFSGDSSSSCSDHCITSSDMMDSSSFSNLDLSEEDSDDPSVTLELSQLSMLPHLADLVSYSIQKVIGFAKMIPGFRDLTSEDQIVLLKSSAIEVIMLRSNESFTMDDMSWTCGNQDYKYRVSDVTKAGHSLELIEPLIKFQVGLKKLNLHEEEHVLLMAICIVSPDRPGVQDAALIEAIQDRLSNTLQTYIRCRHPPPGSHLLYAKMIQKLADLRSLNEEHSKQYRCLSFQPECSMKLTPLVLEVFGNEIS

Each structure is given as a SMILES string. “And” between values parts separate entries of the source, which are not always exact repeats. Equal values may be shown once. Inconclusive results are not listed. Where a structure was tested more than once in an assay, its records may differ in their call. The source made the active and inactive calls. Unless noted, calls follow the shape of the full dose curve.

Sequence of Retinoic acid receptor RXR-alpha (Homo sapiens) (P19793 whole entry, looked up): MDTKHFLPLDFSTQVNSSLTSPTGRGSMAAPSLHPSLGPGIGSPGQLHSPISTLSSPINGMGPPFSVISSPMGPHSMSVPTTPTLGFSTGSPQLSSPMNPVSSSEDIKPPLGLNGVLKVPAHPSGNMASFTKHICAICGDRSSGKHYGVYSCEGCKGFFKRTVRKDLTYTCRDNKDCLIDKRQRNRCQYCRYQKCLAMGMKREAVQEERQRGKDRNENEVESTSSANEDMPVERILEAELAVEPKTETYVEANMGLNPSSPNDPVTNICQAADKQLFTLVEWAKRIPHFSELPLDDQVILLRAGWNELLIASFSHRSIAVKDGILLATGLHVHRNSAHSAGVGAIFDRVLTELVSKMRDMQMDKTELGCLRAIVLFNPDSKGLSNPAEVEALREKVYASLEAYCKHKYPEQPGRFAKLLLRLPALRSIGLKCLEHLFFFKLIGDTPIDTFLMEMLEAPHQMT
Sequence of Glucocorticoid receptor (Homo sapiens) (P04150 whole entry, looked up): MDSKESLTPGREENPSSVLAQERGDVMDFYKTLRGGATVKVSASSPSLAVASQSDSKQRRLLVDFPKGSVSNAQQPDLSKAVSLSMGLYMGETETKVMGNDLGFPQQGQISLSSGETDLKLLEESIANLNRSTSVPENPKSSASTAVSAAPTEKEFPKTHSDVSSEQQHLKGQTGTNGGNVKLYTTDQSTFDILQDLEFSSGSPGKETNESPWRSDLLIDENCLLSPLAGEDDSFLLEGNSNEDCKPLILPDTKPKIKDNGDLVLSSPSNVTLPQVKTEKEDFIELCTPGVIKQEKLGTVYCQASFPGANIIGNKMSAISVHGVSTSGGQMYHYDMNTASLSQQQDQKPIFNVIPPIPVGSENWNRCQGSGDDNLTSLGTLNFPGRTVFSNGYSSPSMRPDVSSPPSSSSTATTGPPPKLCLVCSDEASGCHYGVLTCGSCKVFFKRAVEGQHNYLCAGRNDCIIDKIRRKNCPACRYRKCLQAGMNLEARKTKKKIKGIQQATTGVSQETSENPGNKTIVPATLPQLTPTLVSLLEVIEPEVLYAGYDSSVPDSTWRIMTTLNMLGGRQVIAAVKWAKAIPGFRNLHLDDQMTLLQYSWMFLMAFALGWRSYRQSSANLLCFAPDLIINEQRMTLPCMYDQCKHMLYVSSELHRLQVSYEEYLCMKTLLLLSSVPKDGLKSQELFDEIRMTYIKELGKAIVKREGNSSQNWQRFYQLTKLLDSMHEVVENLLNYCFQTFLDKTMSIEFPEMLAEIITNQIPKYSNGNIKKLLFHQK
Sequence of Peroxisome proliferator-activated receptor delta (Homo sapiens) (Q03181 whole entry, looked up): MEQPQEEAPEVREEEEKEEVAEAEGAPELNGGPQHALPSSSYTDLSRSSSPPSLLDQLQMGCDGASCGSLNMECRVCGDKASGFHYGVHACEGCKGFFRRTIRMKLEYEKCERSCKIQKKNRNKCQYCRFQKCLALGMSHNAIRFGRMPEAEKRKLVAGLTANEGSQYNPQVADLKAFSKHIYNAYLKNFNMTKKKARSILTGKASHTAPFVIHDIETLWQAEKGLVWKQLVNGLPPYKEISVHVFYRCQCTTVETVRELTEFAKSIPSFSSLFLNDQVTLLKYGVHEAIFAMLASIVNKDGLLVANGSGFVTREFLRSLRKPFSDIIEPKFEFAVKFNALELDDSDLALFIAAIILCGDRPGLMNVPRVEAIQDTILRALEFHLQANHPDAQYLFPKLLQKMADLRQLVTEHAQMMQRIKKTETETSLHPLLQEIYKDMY
Sequence of Luciferin 4-monooxygenase (Photinus pyralis) (P08659 whole entry, looked up): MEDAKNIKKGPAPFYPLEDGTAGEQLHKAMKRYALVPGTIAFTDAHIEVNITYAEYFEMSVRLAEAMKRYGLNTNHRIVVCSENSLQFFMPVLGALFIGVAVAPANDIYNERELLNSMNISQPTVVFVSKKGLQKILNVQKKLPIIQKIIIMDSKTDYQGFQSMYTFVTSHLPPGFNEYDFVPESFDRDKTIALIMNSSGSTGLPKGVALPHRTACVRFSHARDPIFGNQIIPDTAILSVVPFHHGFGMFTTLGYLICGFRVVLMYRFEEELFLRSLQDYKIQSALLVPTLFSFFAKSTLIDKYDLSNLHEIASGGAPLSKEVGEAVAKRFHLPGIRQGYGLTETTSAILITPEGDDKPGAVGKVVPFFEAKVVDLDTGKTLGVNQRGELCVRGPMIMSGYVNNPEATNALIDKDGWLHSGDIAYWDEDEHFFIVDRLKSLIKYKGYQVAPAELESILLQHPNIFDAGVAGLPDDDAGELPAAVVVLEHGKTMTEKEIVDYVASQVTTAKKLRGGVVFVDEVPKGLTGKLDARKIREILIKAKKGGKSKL
Sequence of Voltage-gated inwardly rectifying potassium channel KCNH2 (Homo sapiens) (Q12809 whole entry, looked up): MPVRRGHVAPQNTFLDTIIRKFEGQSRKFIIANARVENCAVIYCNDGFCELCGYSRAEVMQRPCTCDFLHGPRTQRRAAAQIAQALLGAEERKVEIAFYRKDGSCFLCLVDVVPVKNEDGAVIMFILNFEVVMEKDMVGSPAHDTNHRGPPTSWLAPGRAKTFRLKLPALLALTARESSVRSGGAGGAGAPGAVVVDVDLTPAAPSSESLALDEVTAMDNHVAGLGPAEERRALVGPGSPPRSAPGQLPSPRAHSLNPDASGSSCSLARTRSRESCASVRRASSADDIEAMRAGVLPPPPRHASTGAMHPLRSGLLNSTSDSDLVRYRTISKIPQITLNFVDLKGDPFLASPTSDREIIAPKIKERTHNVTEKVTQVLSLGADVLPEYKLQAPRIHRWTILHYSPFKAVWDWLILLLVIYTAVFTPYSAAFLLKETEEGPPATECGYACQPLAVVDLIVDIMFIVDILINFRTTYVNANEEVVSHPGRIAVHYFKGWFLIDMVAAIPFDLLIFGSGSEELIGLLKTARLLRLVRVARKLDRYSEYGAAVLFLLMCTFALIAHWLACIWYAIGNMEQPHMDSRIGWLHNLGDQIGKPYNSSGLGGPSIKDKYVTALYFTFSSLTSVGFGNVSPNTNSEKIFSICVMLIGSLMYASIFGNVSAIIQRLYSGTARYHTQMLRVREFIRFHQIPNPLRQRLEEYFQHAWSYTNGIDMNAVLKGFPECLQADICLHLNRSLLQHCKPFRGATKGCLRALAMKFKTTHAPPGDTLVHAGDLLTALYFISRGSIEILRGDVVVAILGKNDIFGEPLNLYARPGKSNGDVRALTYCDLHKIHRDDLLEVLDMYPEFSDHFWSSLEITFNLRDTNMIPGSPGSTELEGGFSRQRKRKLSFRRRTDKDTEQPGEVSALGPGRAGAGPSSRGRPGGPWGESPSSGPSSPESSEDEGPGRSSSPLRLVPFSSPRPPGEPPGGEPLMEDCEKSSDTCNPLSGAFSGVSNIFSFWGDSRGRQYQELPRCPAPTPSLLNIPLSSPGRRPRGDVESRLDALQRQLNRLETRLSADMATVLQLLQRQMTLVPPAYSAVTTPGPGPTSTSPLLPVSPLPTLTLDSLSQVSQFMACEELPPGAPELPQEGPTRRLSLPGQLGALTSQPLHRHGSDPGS

In the case of `CCc1nc(N)nc(N)c1-c1ccc(Cl)cc1`, in assay [1], the compound was called inactive.

As for `C#C[C@]1(O)CC[C@H]2[C@@H]3CCC4=Cc5oncc5C[C@]4(C)[C@H]3CC[C@@]21C`, in assay [1], the result was inactive.

For `CCOP(=S)(OCC)Oc1cc(C)nc(C(C)C)n1`, the Potency entry in [2], in assay [6], in assay [8], in assay [13], in assay [14] and in assay [15] was “inactive” throughout. The Potency entry in assay [16] and in assay [17] was “inactive” in each case. For the same compound, the compound was classed as inactive in [1], in assay [4], in assay [5] and in assay [9]. In addition, the max response in [3] is -10.2% and 44.9%; in [7] it was -5.09% and -15.6%; in [10] it was -12.3% and -5.87%; in [11] it was -2.21% (inactive) and -10% (inactive). Besides, the activity change % (negative = inhibition) in [12] was -8.33% (inactive) and 8.71% (inactive).

In the case of `Clc1ccc(COC(Cn2ccnc2)c2ccc(Cl)cc2Cl)cc1` (stereo unspecified), the result in [1] was inactive.

As to `CCCCOCCOCCOCc1cc2c(cc1CCC)OCO2`, in assay [1], the call was inactive.

On to `O=NN(CCCl)C(=O)NCCCl`, for which the compound was called inactive in assay [1].

With `CNCC(O)c1ccc(O)cc1` (stereo unspecified), the Potency entry in assay [2], in assay [8] and in assay [13] was “inactive” throughout. The result in assay [1], in [4], in assay [18] and in assay [9] was inactive. Further, the max response in assay [3] was -16.7%; in [7], 4.18%; in assay [10], 8.32%; in assay [11], 7.59% (inactive). Moreover, in assay [12], the activity change % (negative = inhibition) was 3.5% (inactive).

Turning to `NC[C@H](O)c1ccc(O)c(O)c1`, the result in assay [1] was inactive.

Consider `Cc1cn([C@H]2C=C[C@@H](CO)O2)c(=O)[nH]c1=O`, for which the compound was called inactive in [1].

On to `N[C@@H](Cc1ccc(N(CCCl)CCCl)cc1)C(=O)O`, for which the Potency result in [2] and in assay [14] was “inactive” throughout. Besides, in assay [16], the Potency was 9.07 µM (active).

Consider `Oc1ccc(Cl)cc1Cc1ccccc1`, for which the Potency result in [2], in assay [14], in [15], in assay [16] and in assay [17] was “inactive” in each case. Further, the outcome in assay [1], in assay [4], in assay [5] and in assay [9] was inactive. Moreover, the max response in [3] is 28.1% and 8.37%; in [7], -11.5% and -1.88%; in [10], -5.58%; in assay [11] it was -16.2% (inactive). Further, the Potency in [8] was 35.5 µM (active) and 39.8 µM (active); in [13], “inactive and 44.7 µM (active)”. In assay [12], the activity change % (negative = inhibition) was -6.58% (inactive) and 9.11% (inactive).

As to `CCCCNC(=O)NS(=O)(=O)c1ccc(C)cc1`, in assay [1], the outcome was inactive.

The values are drawn from PubChem BioAssay (NCATS).
